From PubChem BioAssay come the findings set out here.

The source made the active and inactive calls. Unless noted, how the calls were made is not given here.

Assay [1] concerns XIP peptide (Xip251-270) binding. The assay can be described thus: XIP fragment 251-270 binding compounds – biochemical, small-molecule microarray, fluorescence 635/667 nm, 0.1 µg/mL protein, primary screen (AID 1182). As to conditions: fluorescent protein binding, 635 nm, higher = more signal, called active from +8 up or from −8 down.
The test system of another assay is XIP peptide (Xip251-270). The assay can be described thus: compounds binding XIP fragment 251-270 – biochemical, small-molecule microarray, fluorescence 635/667 nm, 0.5 µg/mL protein, primary screen (AID 1183). Conditions: fluorescence 635 nm, higher = more signal.
Assay [2] is described as follows: blood-stage malaria parasite viability loss – strain 3D7, DAPI fluorescence, 100 nL, primary screen (AID 1184).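 Further: parasites grown inside human red blood cells in medium with human serum.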 As to conditions: P. falciparum 3D7 growth, 3 d, higher = more signal.
For assay [3], the target named is Homeobox protein Hox-A13 (Mus musculus) (UniProt Q62424). Nature of the assay: disruptors of Hoxa13 oligonucleotide interaction – biochemical, fluorescence polarization, labeled oligonucleotide, primary screen (AID 1185). Conditions: Hoxa13:DNA binding, 15 min, higher = more signal, called active from +8 up or from −8 down.
Assay [4] in a line: blockers of DNA damage checkpoint Chk1 activation – imaging, HeLa, hydroxyurea, phospho-Chk1 antibody, percent positive cells, primary screen (AID 1186). As to conditions: hydroxyurea-induced phospho-Chk1 immunofluorescence imaging, higher = more signal.
Assay [5] is described as follows: blockers of DNA damage checkpoint Chk1 activation – imaging, HeLa, hydroxyurea, phospho-Chk1 nuclear intensity, primary screen (AID 1187). Conditions: hydroxyurea-induced phospho-Chk1 immunofluorescence imaging, higher = more signal.

Chain of Homeobox protein Hox-A13 (Mus musculus) (Q62424 whole entry, looked up): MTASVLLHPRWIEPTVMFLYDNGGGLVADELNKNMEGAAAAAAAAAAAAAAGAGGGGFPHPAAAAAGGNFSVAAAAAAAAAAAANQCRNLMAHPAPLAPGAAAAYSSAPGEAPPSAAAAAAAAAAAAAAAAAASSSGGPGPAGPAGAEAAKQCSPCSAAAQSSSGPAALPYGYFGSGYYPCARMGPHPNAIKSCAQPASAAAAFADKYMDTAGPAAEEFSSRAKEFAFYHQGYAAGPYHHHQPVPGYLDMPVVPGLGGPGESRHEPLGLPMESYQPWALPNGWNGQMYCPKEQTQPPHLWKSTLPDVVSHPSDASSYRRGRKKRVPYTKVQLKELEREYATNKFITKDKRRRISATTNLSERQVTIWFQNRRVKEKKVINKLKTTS

Take `NCCCCCCNC(=O)[C@@H]1C[C@@H]2C(=O)NCC(=O)N2[C@@H]1c1cccc(OCCO)c1`: the figures for the composite z-score (in assay [1]; in the assay on XIP peptide (Xip251-270)) were 0.592 (inactive) and 0.354, respectively. Further, the z-score in assay [2] is 0.418; in assay [3] it was -1.96 (inactive); in assay [4], 0.13 (inactive); in assay [5], 0.118 (inactive).
Consider `COc1ccc(C(O)C2C=CC3C(=O)N(c4ccccc4)C(=O)C3N2Nc2ccccc2F)c2ccccc12` (stereo not given), for which the figures for the composite z-score (in assay [1]; in the assay on XIP peptide (Xip251-270)) were 1.56 (inactive) and 0.795, respectively. The z-score was 0.482 in assay [2], -3.14 (inactive) in assay [3], 0.0395 (inactive) in assay [4] and -0.3 (inactive) in assay [5].
With `COCCOC(=O)N1C(=O)[C@@]2(c3cc(C#CCNC(N)=O)ccc31)[C@H](c1ccccc1OCCO)N1[C@H](c3ccccc3)[C@H](c3ccccc3)OC(=O)[C@H]1[C@@H]2C(=O)N1CCCCCCC1`, the results for the composite z-score (in assay [1]; in the assay with XIP peptide (Xip251-270)) were 0.564 (inactive) and 0.824, respectively. Also, the z-score is -2.13 in assay [2], 0.831 (inactive) in assay [3], -0.0593 (inactive) in assay [4] and -0.191 (inactive) in assay [5].
`CC(=O)NCCCC[C@@H]1NC(=O)[C@H]2C[C@@H](C(=O)O)[C@@H](c3cccc(OCCO)c3)N2C1=O`: the composite z-score is 1.31 (inactive) in assay [1] and 0.806 with XIP peptide (Xip251-270). In addition, the z-score was -0.48 in assay [2], -2.31 (inactive) in assay [3], 0.165 (inactive) in assay [4] and -0.347 (inactive) in assay [5].
In the case of `COc1c(C)cc(-c2cc3c(c(CCc4ccccc4)n2)[Si](C(C)C)(C(C)C)O[C@H]3c2ccccc2)cc1C`, the composite z-score in assay [1] is -0.0596 (inactive); with XIP peptide (Xip251-270), 0.0209. Besides, the z-score in assay [2] is -2.29; in assay [3] it was 1.6 (inactive); in assay [4], -0.0936 (inactive); in assay [5] it was 0.0911 (inactive).
On to `CC[C@@H](O[Si](C#C[Si](C(C)C)(C(C)C)C(C)C)(C(C)C)C(C)C)c1cn(Cc2cccc(Cl)c2)nn1`, for which the values for the composite z-score (in assay [1]; with XIP peptide (Xip251-270)) were 0.242 (inactive) and -0.0319, respectively. The z-score was 0.163 in assay [2], 0.335 (inactive) in assay [3], 0.212 (inactive) in assay [4] and -0.0184 (inactive) in assay [5].
Take `COc1cccc(C)c1NC(=O)O[C@H]1[C@H](OC(=O)Nc2ccc3c(c2)OCO3)[C@H](OC(=O)Nc2ccc3c(c2)OCO3)[C@@H](OC)O[C@@H]1CO`: the composite z-score in assay [1] was 0.574 (inactive); in the assay on XIP peptide (Xip251-270), 0.798. In addition, the z-score in assay [2] was -2.29; in assay [3], -7.67 (inactive); in assay [4], -0.698 (inactive); in assay [5], -1.29 (inactive).
Regarding `C=C(C(=O)CC[C@@H](OC(=O)c1ccccc1-c1ccccc1C(=O)O)c1cccc(OCCO)c1)C(C)C`, the values for the composite z-score (in assay [1]; with XIP peptide (Xip251-270)) were 0.0145 (inactive) and 0.25, respectively. In addition, the z-score in assay [2] is -2.01; in assay [3], -4.86 (inactive); in assay [4] it was -0.0826 (inactive); in assay [5], -0.0465 (inactive).
Regarding `O=C1NC(=O)C2C1C=CC(C(O)C(O)CO)N2Nc1ccccn1` (stereo not given), the composite z-score in assay [1] was -0.325 (inactive); in the assay on XIP peptide (Xip251-270) it was 0.129. Also, the z-score was 0.488 in assay [2], -0.781 (inactive) in assay [3], -0.163 (inactive) in assay [4] and -0.239 (inactive) in assay [5].
Consider `O=C1O[C@H](c2ccccc2)[C@H](c2ccccc2)N2[C@H]1[C@@H](C(=O)N1CCN(c3ncccn3)CC1)[C@]1(C(=O)Nc3ccc(C#CC4(O)CCCCCC4)cc31)[C@H]2c1ccc(O)cc1`, for which the composite z-score was 1.48 (inactive) in assay [1] and 0.817 with XIP peptide (Xip251-270). Further, the z-score in assay [2] is -0.797; in assay [3], -1.28 (inactive); in assay [4], -0.168 (inactive); in assay [5], -0.101 (inactive).
On to `C=C(COC)/C(=C/C[C@@H](OC(=O)c1ccncc1)c1ccccc1OCCO)c1cnc2ccccc2c1`, for which the composite z-score was 0.882 (inactive) in assay [1] and 0.745 in the assay with XIP peptide (Xip251-270). The z-score in assay [2] was -3.1; in assay [3], -4.25 (inactive); in assay [4], 0.112 (inactive); in assay [5], -0.291 (inactive).
As to `Cc1ccc(S(=O)(=O)N2[C@@H](c3ccccc3)C(C(=O)O)=C[C@H]2C(C)(C)C)cc1`, the composite z-score in assay [1] was 1.11 (inactive); in the assay with XIP peptide (Xip251-270) it was 0.792. For the same molecule, the z-score in assay [2] is -1.04; in assay [3], -5.12 (inactive); in assay [4] it was 0.694 (inactive); in assay [5] it was 0.0696 (inactive).
As to `COc1ccc(C#Cc2ccc3c(c2)[C@]2(C(=O)N3)[C@H](c3ccccc3OCCO)N3[C@H](c4ccccc4)[C@H](c4ccccc4)OC(=O)[C@H]3[C@@H]2C(=O)NC[C@H](O)c2ccccc2)cc1`, the composite z-score in assay [1] was 0.134 (inactive); with XIP peptide (Xip251-270), 0.709. For the same molecule, the z-score in assay [2] was -2.01; in assay [3] it was -1.77 (inactive); in assay [4], -0.11 (inactive); in assay [5] it was 0.108 (inactive).
On to `C=C(CCCC)C(=O)CC[C@H](OC(=O)c1ccccc1-c1ccccc1C(=O)O)c1cccc(OCCO)c1`, for which the values for the composite z-score (in assay [1]; in the assay on XIP peptide (Xip251-270)) were -0.459 (inactive) and 0.614, respectively. For the same molecule, the z-score in assay [2] was -2.65; in assay [3], -6.4 (inactive); in assay [4] it was 1.01 (inactive); in assay [5], 0.182 (inactive).
For `C=C(/C=C\CNS(=O)(=O)c1ccc(C)cc1)[C@H](O)[C@H]1CCCN1S(=O)(=O)c1ccccc1[N+](=O)[O-]`, the composite z-score in assay [1] was -0.167 (inactive); in the assay with XIP peptide (Xip251-270), -0.167. The z-score in assay [2] is -1.8; in assay [3], -5.5 (inactive); in assay [4], -0.225 (inactive); in assay [5], 0.161 (inactive).
